Inconclusive results are not listed. Calls of active or inactive are those of the source. Calls come from the whole dose curve; as a rule, active = well fitted curve in the direction sought with a large enough effect; inconclusive = small, poorly fitted or top-dose-only effect, or another doubt; inactive = no such curve, though single readings can be large; an effect the other way counts as inactive or inconclusive.
Legend:
[1] = U-118MG Cancer Cell Toxicity qHTS against the NCATS CANVASS Library (AID 1347351)
Method in brief: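 Viability was assessed by adding CellTiter-Glo reagent to treated cultures and reading luminescence after 15min at room temperature. Treatment lasted 72 h at 37 degrees C/5% CO2, using an 11-point series on 1000 cells/well.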

[2] = HPAF-II 24hr Apoptosis Induction qHTS against the NCATS CANVASS Library (AID 1347356)
Method in brief: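 Using an 11-point qHTS format, HPAF-II cells in DMEM/10% FBS received compounds for 24 h; doxorubicin titration as control. Caspase-3/7 activity quantified by DEVD-luciferase luminescence.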

[3] = HEK293 18hr Apoptosis Induction qHTS against the NCATS CANVASS Library (AID 1347357)
Method in brief: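 Luminescent caspase-3/7 signal is measured in HEK293 cells exposed for 18 hours to an 11-point concentration series; doxorubicin serves as the plate control.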

[4] = HPAF-II 12hr Apoptosis Induction qHTS against the NCATS CANVASS Library (AID 1347358)
Method in brief: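 Twelve-hour compound exposure of HPAF-II cells in DMEM with 10% FBS, then luminescent Caspase-Glo 3/7 detection after 15 min at room temperature; doxorubicin control.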

[5] = HEK293 24hr Apoptosis Induction qHTS against the NCATS CANVASS Library (AID 1347359)
Method in brief: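 HEK293 cells (500/well, DMEM + 10% FBS) were exposed to compounds in an 11-point series for 24 hours at 37 degrees C, then caspase-3/7 activity was read by Caspase-Glo DEVD luciferase luminescence after 15 min.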

[6] = HPAF-II 18hr Apoptosis Induction qHTS against the NCATS CANVASS Library (AID 1347360)
Method in brief: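 Apoptosis was scored as caspase-3/7 activity in HPAF-II pancreatic cancer cells treated 18 hours with an 11-point concentration series.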

[7] = HEK293 12hr Apoptosis Induction qHTS against the NCATS CANVASS Library (AID 1347361)
Method in brief: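 Apoptosis in HEK293 was scored as caspase-3/7 luminescence following 12 h treatment with a compound concentration series in qHTS format.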

[8] = system: NAD(P)H diaphorase (Clostridium kluyveri); test: Diaphorse counterscreen qHTS: Assay Interference Panel against the NCATS CANVASS Library (AID 1347362)
Method in brief: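 Clostridium kluyveri diaphorase in PBS with 0.01% Tween-20 was preincubated 15 min at room temperature in the dark with compounds (11-point series). Resorufin fluorescence (ex 525/20, em 598/25) was read 5 min after adding resazurin/NADH.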

[9] = target: Luciferin 4-monooxygenase (Photinus pyralis) (UniProt P08659); test: Firefly luciferase counterscreen qHTS: Assay Interference Panel against the NCATS CANVASS Library (AID 1347363)
Method in brief: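 Purified P. pyralis luciferase was added to compounds (11-point series) preincubated 15 min at room temperature with substrate containing 0.013 mM D-luciferin and 0.013 mM ATP; luminescence was read after 5 min.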

[10] = SDT Cancer Cell Toxicity qHTS against the NCATS CANVASS Library (AID 1347365);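 note: SDT canine glioma cells 500 per well in 1536 well plates; nearly all actives have a fitted effect of over 60% in size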
Method in brief: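 Canine SDT glioma cell toxicity was scored by ATP-dependent luminescence after a 72 hr incubation with an 11-point compound series.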

[11] = qHTS for ATAD5 Agonist screened against the NCATS CANVASS Library (AID 1347367);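 note: luciferase reporter driven by ATAD5 which rises upon DNA damage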
Method in brief: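 Step one plated reporter cells and let them acclimate 5hr. Step two pinned compounds with MMS as positive and 0.46% DMSO as negative control. After 16hr incubation, fluorescence viability then luminescence were read.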

[12] = G06 Cancer Cell Toxicity qHTS against the NCATS CANVASS Library (AID 1347368); note: nearly all actives have a fitted effect of over 60% in size
Method in brief: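 Quantitative HTS in G06 cells (dog glioma): 72 hr treatment, 11 concentrations, then ATP-based luminescent viability readout; bortezomib 0.1 nM–4.6 uM final as reference.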

[13] = MCF7 Cancer Cell Toxicity qHTS against the NCATS CANVASS Library (AID 1347369)
Method in brief: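 Cytotoxicity is measured by ATP content: MCF7 cells at 500 per well receive an 11-point compound series and, after 72 hr at 37C, are lysed with CellTiterGlo for luminescence.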

[14] = qHTS for ATAD5 Antagonist screened against the NCATS CANVASS Library (AID 1347370);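 note: HEK293T cells carrying an ATAD5 luciferase reporter co-treated with 10 µM 5-fluorouridine; nearly all actives have a fitted effect of over 65% in size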
Method in brief: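 HEK293T-ATAD5 luc reporter, 2000 cells/well; 5hr attach; cpd + 10 uM 5-FUrd; 16hr 37C, 5% CO2. Readouts: CellTiter-Fluor fluorescence (1hr), then Amplite luciferase luminescence (30min RT).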

[15] = J3T Cancer Cell Toxicity qHTS against the NCATS CANVASS Library (AID 1347371);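 note: J3T is a canine glioma cancer cell line seeded at 500 cells per well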
Method in brief: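 ATP-based cytotoxicity in canine J3T cells: 72 hr exposure at 37C, 11-point titration, CellTiterGlo luminescent detection.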

[16] = COV-362 Cancer Cell Toxicity qHTS against the NCATS CANVASS Library (AID 1347352)
Method in brief: (§1)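 Using an ATP-based luminescent reagent after three days of treatment, toxicity is scored across an eleven-concentration range in wells holding 1000 cells each.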

[17] = A2780 Cisplatin Sensitive Ovarian Cancer Cell Toxicity qHTS against the NCATS CANVASS Library (AID 1347353); conditions: A2780 ovarian cancer viability, ATPLite luminescence, 72 h; at 46.1 µM (top of the series); note: nearly all actives have a fitted effect of over 60% in size
Method in brief: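 Quantitative HTS format: eleven compound concentrations applied to pre-seeded cells, 72 h incubation at 37 °C, then ATP detection by luminescence.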

[18] = UWB1.289-WTBRCA1 Cancer Cell Toxicity qHTS against the NCATS CANVASS Library (AID 1347354)
Method in brief: as §1

[19] = HEK-293 Cancer Cell Toxicity qHTS against the NCATS CANVASS Library (AID 1347355); conditions: HEK-293 viability, CellTiter-Glo luminescence, 72 h; at 46.1 µM (top of the series); note: nearly all actives have a fitted effect of over 65% in size
Method in brief: as §1

[20] = KB-3-1 Cancer Cell Toxicity qHTS against the NCATS CANVASS Library (AID 1347366); conditions: KB-3-1 viability, CellTiter-Glo luminescence, 72 h; at 46.1 µM (top of the series); note: nearly all actives have a fitted effect of over 75% in size
Method in brief: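 Seed KB-3-1 cells at 500/well in DMEM with 10% FBS, add compounds, incubate 72 hr at 37C and 5% CO2, then add CellTiter-Glo and read luminescence after 10 minutes.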

Measured: outcome

Luciferin 4-monooxygenase (Photinus pyralis), sequence (P08659 whole entry, looked up): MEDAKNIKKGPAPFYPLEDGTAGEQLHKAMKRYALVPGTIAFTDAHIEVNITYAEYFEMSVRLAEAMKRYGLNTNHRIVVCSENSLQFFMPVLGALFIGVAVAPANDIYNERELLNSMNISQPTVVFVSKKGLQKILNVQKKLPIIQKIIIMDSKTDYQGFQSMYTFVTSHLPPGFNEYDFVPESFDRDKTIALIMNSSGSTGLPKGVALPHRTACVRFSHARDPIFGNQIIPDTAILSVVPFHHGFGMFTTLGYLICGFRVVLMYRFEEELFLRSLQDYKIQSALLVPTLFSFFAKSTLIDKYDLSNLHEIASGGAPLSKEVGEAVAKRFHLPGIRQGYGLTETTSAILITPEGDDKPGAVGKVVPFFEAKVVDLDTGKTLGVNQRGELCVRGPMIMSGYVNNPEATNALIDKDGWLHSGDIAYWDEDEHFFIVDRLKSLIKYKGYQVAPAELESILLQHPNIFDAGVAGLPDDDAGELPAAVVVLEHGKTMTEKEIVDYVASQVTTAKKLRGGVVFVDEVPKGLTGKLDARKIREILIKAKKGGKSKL

C=C(C)[C@@H]1CC[C@]2(C(=O)O)CC[C@]3(C)[C@H](CC[C@@H]4[C@@]5(C)CC[C@H](O)C(C)(C)[C@@H]5CC[C@]43C)[C@@H]12
not listed: [16] | [17] | [18] | [19] | [20]
inactive: all other assays above

O=c1c(O)c(-c2ccc(O)c(O)c2)oc2cc(O)ccc12
not listed: [8] | [10] | [12]
inactive: all other assays above
